IP6K1 inhibitor: IP6K1 kinase inhibition | Q92551 | IP6K1 kinase, ADP-Glo luminescence, 2 h; hits give low values | activity change, % (series mostly up to about 58 µM) | 140,000 tested, 0.81% active; in the data active = activity change below about -25%
Target sequence (Q92551 whole entry, looked up): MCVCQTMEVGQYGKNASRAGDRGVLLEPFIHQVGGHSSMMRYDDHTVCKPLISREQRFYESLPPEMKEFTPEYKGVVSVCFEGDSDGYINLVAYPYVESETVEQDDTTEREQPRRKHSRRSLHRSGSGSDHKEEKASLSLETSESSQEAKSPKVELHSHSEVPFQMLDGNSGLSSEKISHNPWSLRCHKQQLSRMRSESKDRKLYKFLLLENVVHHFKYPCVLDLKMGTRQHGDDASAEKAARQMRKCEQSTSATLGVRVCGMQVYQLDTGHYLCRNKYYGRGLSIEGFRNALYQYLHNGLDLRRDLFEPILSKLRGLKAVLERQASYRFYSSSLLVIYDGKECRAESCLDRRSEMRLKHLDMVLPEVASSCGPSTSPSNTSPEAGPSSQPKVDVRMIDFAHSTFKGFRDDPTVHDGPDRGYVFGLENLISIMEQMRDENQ
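ADP-Glo luminescence measures ADP made by human IP6K1 during a 2 h RT reaction with ATP/IP6 (mix at 1.3 mM/130 uM); top library doses 57.5 and 19.1 uM final.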
KDM5B inh: inhibitors of human KDM5B histone demethylase | Q9UGL1 | KDM5B demethylase, FDH-coupled NADH fluorescence (FDH is formaldehyde dehydrogenase) | Potency, µM (series often up to 57.7 µM), usual class: inhibitors | 220,000 tested, 2.6% active | AID 1347165; also: nearly all actives have a fitted effect of over 70% in size
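Here, H3K4me3 peptide (12.5 µM in substrate mix) is demethylated by KDM5BΔAP, 200 nM final, after 10 min compound exposure. Formaldehyde product is coupled through FDH (0.25 U/mL in mix) to NADH fluorescence; 30-min ΔRFU feeds dose-response curves.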
HEK293 viab: reduces viability of HEK-293 SNCA reporter cells; HEK-293-SNCA-luc viability, GF-AFC fluorescence, 24 h; Potency, µM (highest dose often 57.1 µM), hits mostly cytotoxic; 150,000 tested, 0.12% active; also: nearly all actives have a fitted effect of over 30% in size
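Cytotoxicity counterscreen: after 24 h compound treatment of genome-edited SNCA-luciferase HEK-293 cells, live-cell protease substrate GF-AFC read by fluorescence after 30 min; activity scaled between DMSO (0%) and medium-only (-100%), curves Hill-fitted.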
SNCA expr inh: reduces expression of the alpha-synuclein gene; HEK-293 SNCA-luciferase knock-in, luminescence, 24 h; Potency, µM (series often up to 57.2 µM), most hits filed as inhibitors; 140,000 tested, 0.17% active; AID 1671194; also: nearly all actives have a fitted effect of over 45% in size
IP6K1 inh cnf: confirmation of human IP6K1 inhibitors. 1,200 tested, 13% active. recombinant IP6K1 kinase, ADP-Glo luminescence, 2 h. Potency, µM (highest dose often 49 µM), hits mostly inhibitors. AID 1645852. shares compounds with IP6K1 inhibitor; also: nearly all actives have a fitted effect of over 65% in size
Each line names hits and unclear results; the compound was inactive in the other large screens (follow-up assays come after a bar, where shown). A selection: hits, their analogues and other compounds. The true share with any hit is near 2.8%. Unless noted, calls follow the shape of the dose curve; as a rule, active = well fitted curve in the direction sought with a large enough effect; inconclusive = small, poorly fitted or top-dose-only effect, or another doubt; inactive = no such curve, though single readings can be large; an effect the other way counts as inactive or inconclusive.

CC(C)CNc1ccc2c(n1)C(C)(C(=O)NC1CCOCC1)CN(Cc1ccccc1)C2 (configuration not stated)	none
COc1ccc(CN2CCNc3cnc(OCc4cccnc4)cc3C2)cc1O	IP6K1 inhibitor -29 | IP6K1 inh cnf inactive
O=C1Nc2ccc(I)cc2/C1=C/c1cc(Br)c(O)c(Br)c1	none (no result: IP6K1 inhibitor, KDM5B inh) | IP6K1 inh cnf 2.91µM
CN(C)c1nc2c(c(=O)[nH]1)CCN(Cc1ccc(F)cc1F)CC2	none
CN(C)C[C@@H]1CN(c2ncccn2)C[C@H]1NC(=O)NCCc1ccccc1	KDM5B inh inconclusive
O=C(O)c1ccccc1Nc1cccc(C(F)(F)F)c1	IP6K1 inhibitor -31 (no result: KDM5B inh) | IP6K1 inh cnf inconclusive
Cc1ccc(CNS(=O)(=O)c2c(C)nc3sc(C)cn3c2=O)cc1	IP6K1 inhibitor -27, KDM5B inh inconclusive | IP6K1 inh cnf inactive
CSc1ccc(CNC(=O)Cc2csc3ccccc23)cc1	HEK293 viab inconclusive
Cc1ccc([N+](=O)[O-])cc1S(=O)(=O)N1CCn2cccc2C1c1ccccc1F (configuration not stated)	IP6K1 inhibitor -26, KDM5B inh inconclusive | IP6K1 inh cnf inactive
CC(C)NC(=O)N1CCCCCC1CN1CCCC1 (configuration not stated)	KDM5B inh inconclusive
COc1cccc(CNC(=O)Nc2cc(C(=O)NCc3cccc(F)c3)ccc2N2CCCC2)c1	IP6K1 inhibitor -26, KDM5B inh inconclusive, HEK293 viab inconclusive | IP6K1 inh cnf inactive
COc1cc(OC)cc(C(=O)Nc2cc(-c3nc4ccccc4[nH]3)ccc2C)c1	IP6K1 inhibitor -25, KDM5B inh inconclusive, HEK293 viab inconclusive | IP6K1 inh cnf inactive
COc1cccc(NC(=O)CSCc2cc(=O)c3ccc(C)c(C)c3[nH]2)c1	IP6K1 inhibitor -37 | IP6K1 inh cnf inconclusive
Cc1ccc(-n2nnnc2SCCCn2c(=O)c3c(ncn3C)n(C)c2=O)cc1C	none (no result: IP6K1 inhibitor, HEK293 viab, SNCA expr inh)
FC(F)(F)c1cccc(-c2noc(-c3ccc(NCCN4CCOCC4)nc3)n2)c1	KDM5B inh inconclusive, SNCA expr inh inconclusive
CC1=NN(c2ccccc2)C(=O)C1	IP6K1 inhibitor -32 (no result: KDM5B inh) | IP6K1 inh cnf inactive
CCN(CC)[C@H]1[C@@H]2OC[C@@H](O2)[C@@H](NCc2ccc(-c3ccccc3)cc2)[C@@H]1O	KDM5B inh inconclusive
COc1ccccc1-n1cc(C(=O)N2CCC3(CCNC(=O)CC3)CC2)cn1	none
O=C(Nc1ccc(F)c(Cl)c1)Nc1csc2ccccc12	none (no result: IP6K1 inhibitor, HEK293 viab, SNCA expr inh)
CCC(=O)NC1(C(F)(F)F)N=C(c2ccccc2)N(CCCc2ccccc2)C1=O (configuration not stated)	none (no result: IP6K1 inhibitor, HEK293 viab, SNCA expr inh)
O=S(=O)(NCC1Cn2cccc2CN1Cc1ccccc1)c1ccccc1 (configuration not stated)	none (no result: KDM5B inh)
CCc1ocnc1C(=O)N1C[C@H]2OC(=O)N(CCCN3CCOCC3)[C@H]2C1	IP6K1 inhibitor -72 | IP6K1 inh cnf inactive
Cn1cc(CNc2ccc(-c3nc(-c4cccc(C(F)(F)F)c4)no3)cn2)cn1	IP6K1 inhibitor -33, KDM5B inh inconclusive | IP6K1 inh cnf inconclusive
COCCN1CCCCCC(O)c2cc(C(=O)N(C)CCCc3c(C)nn(C)c3C)ccc21 (configuration not stated)	none
COc1ccc(CN2CCC[C@H]2c2nc(-c3ccc(N4CCC(C(N)=O)CC4)nc3)no2)c(O)c1	none
CCOc1ccc2oc(=O)cc(CN3CCN(C(=O)c4cccc(Cl)c4)CC3)c2c1	IP6K1 inhibitor -29, KDM5B inh inconclusive, SNCA expr inh inconclusive | IP6K1 inh cnf inactive
O=C(Cc1c[nH]c2ncc(-c3cccc(Cl)c3)cc12)NCc1cccnc1	IP6K1 inhibitor -27, KDM5B inh inconclusive | IP6K1 inh cnf inconclusive
CC(C)CN(C(=O)CC1COc2ccc(C(=O)N(C)C)cc2N1C)C1CC1 (configuration not stated)	none
O=C(Nc1ccc(F)cc1)c1cc2n(n1)CC(c1ccc(Br)cc1)OC2 (configuration not stated)	KDM5B inh inconclusive
C[C@H](NC(=O)/C=C/c1ccccc1)C(=O)O	none (no result: IP6K1 inhibitor, HEK293 viab, SNCA expr inh)
CS(=O)(=O)Nc1cc(-c2noc([C@@H]3CCCN3Cc3ccccc3)n2)ccn1	KDM5B inh inconclusive
COc1ccc(-c2nc(C(C)C)nc3c2CCN(C(=O)c2ccc(F)cc2)CC3)cc1	none
O=C(NCC1Cn2cccc2CN1Cc1cccnc1)Nc1ccccc1 (configuration not stated)	KDM5B inh inconclusive
Cc1cc(NC(=O)Cn2c(=O)nc(-c3ccccc3F)c3cc(Cl)ccc32)ccc1Br	IP6K1 inhibitor -25 | IP6K1 inh cnf inactive
COc1ccc(C(=O)Nc2cc(S(=O)(=O)c3ccc(Cl)cc3)c(O)c(C)c2C)cc1	KDM5B inh inconclusive
CCN1C(C(=O)c2ccccc2)=C(OC(=O)COc2ccccc2)c2ccccc2S1(=O)=O	IP6K1 inhibitor -29, KDM5B inh inconclusive, HEK293 viab inconclusive, SNCA expr inh inconclusive | IP6K1 inh cnf inconclusive
O=C(NCc1ccccc1)c1nc2c(o1)CCN(Cc1ccc(F)cc1)CC2	none
COc1ncccc1-c1cn(C)c(=O)n2cc(CN3CC[S+](=O)([O-])CC3)nc12	none
Cc1c(Cl)cccc1NC(=O)CSc1nc(=O)[nH]c2c1CCCC2	IP6K1 inhibitor -27 | IP6K1 inh cnf inactive
CCc1nc2ccccc2n1CCCCOc1ccccc1C	IP6K1 inhibitor -30, KDM5B inh inconclusive, SNCA expr inh inconclusive | IP6K1 inh cnf inactive
CCc1ccccc1NC(=O)CN(C)CC(=O)NC(=O)NCC(F)(F)F	none (no result: IP6K1 inhibitor, HEK293 viab, SNCA expr inh)
CC(=O)N1CCN(C(=O)c2ccc(-c3ncc4cnc(-c5cccc(F)c5)cn34)cc2)CC1	KDM5B inh inconclusive
COc1ccc(Cl)cc1C(C)=O	none (no result: IP6K1 inhibitor, HEK293 viab, SNCA expr inh)
Cn1cnc2c(F)c(Nc3ccc(Br)cc3F)c(C(=O)NOCCO)cc21	none (no result: KDM5B inh) | IP6K1 inh cnf inactive

Source: PubChem (National Center for Advancing Translational Sciences (NCATS))
